Laboratory results reported in PubChem BioAssay (EPA / NIEHS).
Inconclusive results are not listed. Calls of active or inactive are those of the source. Rule for the calls, unless noted: active = hit-call score of the fitted dose curve at least 0.9, where 1 is the maximum; inactive = score below 0.9.

Assays:
[1] = target: Nuclear respiratory factor 1 (Homo sapiens) (UniProt Q16656); assay: ATG_NRF1_CIS: Attagene CIS-FACTORIAL HepG2 Assay for human Nuclear Respiratory Factor 1 (NRF1) Orphan Gene (AID 2282987); settings: HepG2 NRF1 cis-element reporter, Attagene multiplex; actives raise or lower the signal
Nuclear respiratory factor 1 (Homo sapiens), sequence (Q16656 whole entry, looked up): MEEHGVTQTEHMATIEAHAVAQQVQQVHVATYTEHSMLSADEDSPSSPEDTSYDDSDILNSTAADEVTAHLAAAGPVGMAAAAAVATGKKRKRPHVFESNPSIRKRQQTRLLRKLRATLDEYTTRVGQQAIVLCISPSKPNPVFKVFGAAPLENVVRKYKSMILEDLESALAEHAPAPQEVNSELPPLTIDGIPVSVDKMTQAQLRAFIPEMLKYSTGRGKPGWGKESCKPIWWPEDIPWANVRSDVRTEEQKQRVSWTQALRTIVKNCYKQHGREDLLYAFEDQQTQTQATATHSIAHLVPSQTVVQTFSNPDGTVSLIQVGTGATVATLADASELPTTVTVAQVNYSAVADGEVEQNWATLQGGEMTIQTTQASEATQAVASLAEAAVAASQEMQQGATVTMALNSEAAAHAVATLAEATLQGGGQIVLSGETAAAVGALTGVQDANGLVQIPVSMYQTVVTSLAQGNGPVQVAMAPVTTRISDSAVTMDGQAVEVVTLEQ
Summary of the method: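 Endogenous NRF1-driven reporter transcription measured in transiently transfected human HepG2 liver cells. Readout: reporter mRNA by RT-PCR and capillary electrophoresis with fluorescence detection, 24 h post-dosing. Gain or loss of signal fitted relative to DMSO baseline.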

[2] = ATG_NFI_CIS: Attagene CIS-FACTORIAL HepG2 Assay for human Nuclear Factor I (NFI) (AID 2282989); settings: HepG2 cis-regulatory reporter, NFI response element transcription; actives raise or lower the signal
Summary of the method: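 Read-out: reporter mRNA via RT-PCR plus capillary electrophoresis with fluorescence detection. Transiently transfected HepG2 (endogenous TF activity on cis promoters), 24 h compound exposure; gain or loss of signal fitted against DMSO.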

[3] = target: Myc proto-oncogene protein (Homo sapiens) (UniProt P01106); assay: ATG_Myc_CIS: Attagene CIS-FACTORIAL HepG2 Assay for human Myelocytomatosis (Myc) Proto-Oncogene Transcription Factor (AID 2282990); settings: HepG2, Attagene cis-reporter transcription factor activity; actives raise or lower the signal
Myc proto-oncogene protein (Homo sapiens), sequence (P01106 whole entry, looked up): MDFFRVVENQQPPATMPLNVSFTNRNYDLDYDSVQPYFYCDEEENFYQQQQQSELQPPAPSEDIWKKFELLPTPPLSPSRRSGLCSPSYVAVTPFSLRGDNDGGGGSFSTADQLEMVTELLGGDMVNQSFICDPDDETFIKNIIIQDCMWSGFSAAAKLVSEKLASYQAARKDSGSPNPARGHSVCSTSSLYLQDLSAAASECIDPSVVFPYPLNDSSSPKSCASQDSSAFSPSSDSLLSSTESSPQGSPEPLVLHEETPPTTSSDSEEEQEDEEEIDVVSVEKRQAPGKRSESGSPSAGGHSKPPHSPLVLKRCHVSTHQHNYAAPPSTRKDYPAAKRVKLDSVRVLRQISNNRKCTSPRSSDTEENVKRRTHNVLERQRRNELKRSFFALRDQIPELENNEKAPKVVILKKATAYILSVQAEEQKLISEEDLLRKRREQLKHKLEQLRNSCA
Summary of the method: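 HepG2, transient MRTU transfection (cis promoters, endogenous TFs); 24 h dosing; TriZol RNA → oligo(dT) RT → PCR → 6-FAM primer extension → HpaI cut → CE. Bidirectional fit vs DMSO.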

[4] = ATG_NF_kB_CIS: Attagene CIS-FACTORIAL HepG2 Assay for human Nuclear Factor Kappa B (NF-kB) (AID 2282991); settings: HepG2 Attagene cis-factorial NF-kB reporter mRNA; actives raise or lower the signal
Summary of the method: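 Read-out: reporter transcript levels quantified by RT-PCR plus capillary electrophoresis of 6-FAM-labelled, HpaI-cut fragments. Transfected HepG2 cells, 24 h compound exposure, endogenous NF-kB-driven cis element; gain or loss scored versus DMSO.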

[5] = ATG_NRF2_ARE_CIS: Attagene CIS-FACTORIAL HepG2 Assay for human Nuclear Factor Erythroid 2 Related Factor 2 (NFR2) response to Antioxidant Response Elements (ARE) (AID 2282992); settings: HepG2 Attagene ARE/NRF2 reporter, transcription factor activity; actives raise or lower the signal
Summary of the method: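 Cis-factorial assay: transfected HepG2 reporter library, 24 h dosing, mRNA readout via RT-PCR/CE; DMSO-referenced bidirectional analysis.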

[6] = ATG_Oct_MLP_CIS: Attagene CIS-FACTORIAL HepG2 Assay for human Octamer-Binding Transcription Factor (Oct) (AID 2282993); settings: HepG2 Attagene cis-factorial Oct reporter, mRNA; actives raise or lower the signal
Summary of the method: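 Read-out: reporter mRNA via RT-PCR plus capillary electrophoresis of 6-FAM-labelled fragments. Transiently transfected HepG2, 24 h exposure, endogenous TF activity on cis elements. Gain or loss of signal fitted relative to DMSO.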

[7] = target: Cellular tumor antigen p53 (Homo sapiens) (UniProt P04637); assay: ATG_p53_CIS: Attagene CIS-FACTORIAL HepG2 Assay for human p53 Transcription Factor (AID 2282994); settings: HepG2 p53 cis-element reporter, Attagene mRNA; actives raise or lower the signal
Cellular tumor antigen p53 (Homo sapiens), sequence (P04637 whole entry, looked up): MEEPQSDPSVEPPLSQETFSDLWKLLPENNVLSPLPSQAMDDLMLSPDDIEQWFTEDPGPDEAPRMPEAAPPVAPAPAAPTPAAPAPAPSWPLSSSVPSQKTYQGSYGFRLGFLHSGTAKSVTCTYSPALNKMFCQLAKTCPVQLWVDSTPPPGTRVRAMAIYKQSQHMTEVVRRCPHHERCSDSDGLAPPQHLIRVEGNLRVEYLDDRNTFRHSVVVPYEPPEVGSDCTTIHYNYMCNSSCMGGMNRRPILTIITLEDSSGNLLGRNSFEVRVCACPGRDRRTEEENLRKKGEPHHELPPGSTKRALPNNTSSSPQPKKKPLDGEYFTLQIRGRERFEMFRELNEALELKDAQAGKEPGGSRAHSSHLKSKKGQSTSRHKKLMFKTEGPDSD
Summary of the method: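 Using HepG2 hepatoma cells carrying cis-acting multiplexed reporters, mRNA induction is detected after a 24 h exposure. Gain- and loss-of-signal responses are fitted relative to DMSO-treated cells.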

[8] = BSK_3C_TissueFactor: BioMAP Diversity Plus: 3C Assay for Tissue Factor Biomarker Activity (AID 2282997); settings: BioMAP 3C HUVEC, tissue factor biomarker readout; actives raise or lower the signal
Summary of the method: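 HUVEC were treated 24 h, then surface tissue factor measured by ELISA and fitted bidirectionally against DMSO. Parallel SRB total-protein staining assessed overt cytotoxicity at the same time point.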

[9] = BSK_3C_uPAR: BioMAP Diversity Plus: 3C Assay for Urokinase-type plasminogen activator receptor (uPAR) Biomarker Activity (AID 2282998); settings: BioMAP 3C HUVEC, uPAR biomarker ELISA; actives raise or lower the signal
Summary of the method: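 HUVEC primary cells; 24 h post-dose; uPAR by ELISA; gain or loss of signal fitted bidirectionally vs DMSO baseline.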

[10] = BSK_3C_VCAM1: BioMAP Diversity Plus: 3C Assay for Vascular cell adhesion molecule 1 (VCAM1) Biomarker Activity (AID 2282999); settings: BioMAP 3C HUVEC, VCAM1 ELISA, cytokine-stimulated; actives raise or lower the signal
Summary of the method: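 Endothelial cells from human umbilical vein are treated with test chemical. At 24 h, VCAM-1 is measured by ELISA, and responses in either direction are fitted relative to DMSO.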

[11] = BSK_4H_Eotaxin3: BioMAP Diversity Plus: 4H Assay for Eotaxin 3 Biomarker Activity (AID 2283000); settings: primary human endothelial cells (HUVEC); actives raise or lower the signal;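 for outcome: CCL26 protein level quantified by ELISA in parallel with SRB cytotoxicity check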
Summary of the method: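 Eotaxin-3 (CCL26) levels were measured by ELISA in HUVEC primary cultures 24 h post-dosing. Gain or loss of signal was fitted in both directions, with DMSO serving as baseline and negative control.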

[12] = target: human Peroxisome Proliferator-activated Receptor delta (PPARd), PPARD (gene 5467) (UniProt Q03181); assay: ATG_PPARd_TRANS: Attagene TRANS-FACTORIAL HepG2 Assay for human Peroxisome Proliferator-activated Receptor delta (PPARd) (AID 2283002; active = hit-call score of the fitted dose curve at least 0.9, where 1 is the maximum)
human Peroxisome Proliferator-activated Receptor delta (PPARd), PPARD (gene 5467), sequence (Q03181 whole entry, looked up, the tested form may be a part): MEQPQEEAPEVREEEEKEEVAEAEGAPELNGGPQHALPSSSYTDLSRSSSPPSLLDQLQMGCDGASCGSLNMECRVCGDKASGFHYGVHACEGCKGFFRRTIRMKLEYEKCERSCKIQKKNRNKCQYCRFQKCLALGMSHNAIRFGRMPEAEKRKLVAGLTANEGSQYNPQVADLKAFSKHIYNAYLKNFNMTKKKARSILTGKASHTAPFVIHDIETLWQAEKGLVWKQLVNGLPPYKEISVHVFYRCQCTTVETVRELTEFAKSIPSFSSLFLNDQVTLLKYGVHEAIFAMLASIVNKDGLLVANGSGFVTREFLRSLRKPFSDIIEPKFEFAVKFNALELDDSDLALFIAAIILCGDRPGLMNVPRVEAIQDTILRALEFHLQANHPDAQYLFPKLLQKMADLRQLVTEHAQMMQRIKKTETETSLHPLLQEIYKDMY
Summary of the method: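 Transient HepG2 transfection (multiple GAL4-UAS RTUs, chimeric receptor-Gal4); 24 h dosing; total RNA → oligo(dT) RT → PCR → 6-FAM primer extension → HpaI cut → CE. Positive direction vs DMSO.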

[13] = read-out: Intercellular Adhesion Molecule 1 (ICAM1), ICAM1 (gene 3383); assay: BSK_3C_ICAM1: BioMAP Diversity Plus: 3C Assay for Intercellular Adhesion Molecule 1 (ICAM1) Biomarker Activity (AID 2283003); settings: primary human endothelial cells (HUVEC); actives raise or lower the signal
Summary of the method: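 HUVEC primary cells stimulated under 3C conditions; ICAM1 measured by ELISA 24 h after compound dosing. Curves fitted bidirectionally against the DMSO baseline. Overt cytotoxicity checked by SRB staining of parallel cultures.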

[14] = BSK_3C_Proliferation: Cell Proliferation Assessment in the BioMAP Diversity Plus: 3C Assay (AID 2283006); settings: primary human endothelial cells (HUVEC);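 for AC50: potency may reflect either rise or fall in cell number versus DMSO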
Summary of the method: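 Subconfluent HUVEC (3C system) cultured with chemical; relative cell number read at 48 h by sulforhodamine B total-protein staining (0.1% SRB after 10% TCA fixation, 560 nm). Bidirectional fit relative to DMSO.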

[15] = target: Peroxisome proliferator-activated receptor gamma (Homo sapiens) (UniProt P37231); assay: ATG_PPARg_TRANS: Attagene TRANS-FACTORIAL HepG2 Assay for human Peroxisome Proliferator-activated Receptor-gamma (PPARg) (AID 2283007; active = hit-call score of the fitted dose curve at least 0.9, where 1 is the maximum)
Peroxisome proliferator-activated receptor gamma (Homo sapiens), sequence (P37231 whole entry, looked up, the tested form may be a part): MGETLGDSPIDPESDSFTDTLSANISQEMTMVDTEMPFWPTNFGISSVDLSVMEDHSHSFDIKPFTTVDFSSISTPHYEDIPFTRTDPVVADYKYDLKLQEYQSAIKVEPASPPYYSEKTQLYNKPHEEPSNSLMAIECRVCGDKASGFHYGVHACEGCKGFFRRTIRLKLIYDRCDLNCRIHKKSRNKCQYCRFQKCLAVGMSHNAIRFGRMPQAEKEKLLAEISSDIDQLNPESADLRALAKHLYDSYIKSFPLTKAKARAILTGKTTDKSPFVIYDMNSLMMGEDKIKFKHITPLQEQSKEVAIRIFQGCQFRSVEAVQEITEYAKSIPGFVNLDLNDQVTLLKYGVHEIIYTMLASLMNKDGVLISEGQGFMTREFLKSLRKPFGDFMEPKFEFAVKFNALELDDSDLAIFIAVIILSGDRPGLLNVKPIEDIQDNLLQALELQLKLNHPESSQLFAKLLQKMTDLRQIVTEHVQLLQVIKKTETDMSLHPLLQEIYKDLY
Summary of the method: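 Read-out: reporter mRNA induction, detected by fluorescence after RT-PCR and capillary electrophoresis. Transiently transfected human HepG2 liver cells carrying a chimeric NR-Gal4 construct were dosed for 24 h; activity was fitted upward relative to DMSO.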

[16] = target: Nuclear receptor subfamily 1 group I member 2 (Homo sapiens) (UniProt O75469); assay: ATG_PXR_TRANS: Attagene TRANS-FACTORIAL HepG2 Assay for human Pregnane X Receptor (PXR) (AID 2283008; active = hit-call score of the fitted dose curve at least 0.9, where 1 is the maximum)
Nuclear receptor subfamily 1 group I member 2 (Homo sapiens), sequence (O75469 whole entry, looked up, the tested form may be a part): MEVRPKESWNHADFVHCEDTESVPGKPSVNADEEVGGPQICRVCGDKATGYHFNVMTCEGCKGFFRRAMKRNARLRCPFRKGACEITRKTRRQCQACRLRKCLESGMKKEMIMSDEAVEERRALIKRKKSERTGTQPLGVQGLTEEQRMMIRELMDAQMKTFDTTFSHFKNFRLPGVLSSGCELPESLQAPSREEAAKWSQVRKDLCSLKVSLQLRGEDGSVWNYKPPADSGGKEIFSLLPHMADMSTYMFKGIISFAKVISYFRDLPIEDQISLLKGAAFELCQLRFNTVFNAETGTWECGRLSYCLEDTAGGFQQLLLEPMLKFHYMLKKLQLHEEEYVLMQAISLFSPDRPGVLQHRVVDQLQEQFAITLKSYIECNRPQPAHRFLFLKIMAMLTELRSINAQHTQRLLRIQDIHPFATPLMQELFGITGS
Summary of the method: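 Fluorescence intensity of FAM-labelled, HpaI-digested reporter amplicons, separated by capillary electrophoresis, quantifies induction. HepG2 cells with PXR-Gal4 trans-reporter system were exposed 24 h; DMSO defines baseline.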

[17] = target: human Peroxisome Proliferator-activated Receptor alpha (PPARa), PPARA (gene 5465) (UniProt Q07869); assay: ATG_PPARa_TRANS: Attagene TRANS-FACTORIAL HepG2 Assay for human Peroxisome Proliferator-activated Receptor alpha (PPARa) (AID 2283001; active = hit-call score of the fitted dose curve at least 0.9, where 1 is the maximum)
human Peroxisome Proliferator-activated Receptor alpha (PPARa), PPARA (gene 5465), sequence (Q07869 whole entry, looked up, the tested form may be a part): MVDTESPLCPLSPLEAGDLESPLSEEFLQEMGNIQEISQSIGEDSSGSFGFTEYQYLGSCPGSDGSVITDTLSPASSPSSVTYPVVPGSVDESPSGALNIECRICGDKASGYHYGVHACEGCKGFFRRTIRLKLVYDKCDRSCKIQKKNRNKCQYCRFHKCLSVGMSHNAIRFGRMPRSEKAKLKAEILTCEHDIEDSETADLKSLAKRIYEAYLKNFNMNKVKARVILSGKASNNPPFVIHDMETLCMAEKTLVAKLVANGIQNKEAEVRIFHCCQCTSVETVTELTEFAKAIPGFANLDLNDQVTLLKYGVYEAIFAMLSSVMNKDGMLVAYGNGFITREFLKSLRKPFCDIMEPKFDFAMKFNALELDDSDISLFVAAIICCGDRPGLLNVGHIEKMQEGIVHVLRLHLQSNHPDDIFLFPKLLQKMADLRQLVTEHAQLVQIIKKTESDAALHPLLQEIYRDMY
Summary of the method: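 Read-out is fluorescence of reporter cDNA fragments resolved by capillary electrophoresis after RT-PCR. Human HepG2 liver cells carried transfected PPARa-Gal4 chimera and GAL4-UAS reporter units, treated 24 h; activity scored as increase over DMSO.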

[18] = target: human Retinoic Acid Receptor gamma (RARg), RARG (gene 5916) (UniProt P13631); assay: ATG_RARg_TRANS: Attagene TRANS-FACTORIAL HepG2 Assay for human Retinoic Acid Receptor gamma (RARg) (AID 2283009; active = hit-call score of the fitted dose curve at least 0.9, where 1 is the maximum)
human Retinoic Acid Receptor gamma (RARg), RARG (gene 5916), sequence (P13631 whole entry, looked up, the tested form may be a part): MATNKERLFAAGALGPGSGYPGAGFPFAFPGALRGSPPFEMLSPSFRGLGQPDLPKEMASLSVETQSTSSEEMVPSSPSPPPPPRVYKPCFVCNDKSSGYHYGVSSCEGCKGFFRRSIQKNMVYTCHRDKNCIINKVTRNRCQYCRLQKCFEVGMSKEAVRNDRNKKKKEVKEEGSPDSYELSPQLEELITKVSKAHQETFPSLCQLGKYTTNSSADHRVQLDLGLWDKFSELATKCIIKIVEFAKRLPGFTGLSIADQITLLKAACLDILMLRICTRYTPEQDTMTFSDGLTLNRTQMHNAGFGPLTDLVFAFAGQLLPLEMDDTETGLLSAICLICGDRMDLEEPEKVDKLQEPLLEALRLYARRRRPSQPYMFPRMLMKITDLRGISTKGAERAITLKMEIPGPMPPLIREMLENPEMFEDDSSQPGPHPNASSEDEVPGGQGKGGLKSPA
Summary of the method: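 HepG2 transiently transfected with GAL4-UAS reporter units and chimeric NR-Gal4 constructs; 24 h compound exposure. Reporter mRNA quantified by RT-PCR, FAM labeling, HpaI digestion and capillary electrophoresis; gain-of-signal versus DMSO.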

[19] = target: Retinoic acid receptor alpha (Homo sapiens) (UniProt P10276); assay: ATG_RARa_TRANS: Attagene TRANS-FACTORIAL HepG2 Assay for human Retinoic Acid Receptor alpha (RARa) (AID 2283005; active = hit-call score of the fitted dose curve at least 0.9, where 1 is the maximum)
Retinoic acid receptor alpha (Homo sapiens), sequence (P10276 whole entry, looked up, the tested form may be a part): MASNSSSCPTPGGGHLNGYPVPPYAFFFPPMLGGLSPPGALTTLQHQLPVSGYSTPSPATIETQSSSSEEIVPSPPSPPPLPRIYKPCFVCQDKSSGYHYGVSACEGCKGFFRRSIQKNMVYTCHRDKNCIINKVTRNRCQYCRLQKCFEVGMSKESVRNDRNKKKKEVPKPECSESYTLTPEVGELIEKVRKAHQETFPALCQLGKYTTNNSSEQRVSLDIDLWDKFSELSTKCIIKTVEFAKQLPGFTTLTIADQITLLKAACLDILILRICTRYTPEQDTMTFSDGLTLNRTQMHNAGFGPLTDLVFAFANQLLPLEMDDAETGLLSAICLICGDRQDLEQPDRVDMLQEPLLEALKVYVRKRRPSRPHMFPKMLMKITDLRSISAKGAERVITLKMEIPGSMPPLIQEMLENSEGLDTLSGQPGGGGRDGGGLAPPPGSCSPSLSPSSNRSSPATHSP
Summary of the method: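 Reporter transcripts, measured by RT-PCR with fluorescent labeling and capillary electrophoresis after 24 h dosing, reflect activity of an exogenous human RARa–GAL4 fusion in transiently transfected HepG2. Fitted for increase relative to DMSO.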

[20] = target: human Retinoic Acid Receptor beta (RARb), RARB (gene 5915) (UniProt P10826); assay: ATG_RARb_TRANS: Attagene TRANS-FACTORIAL HepG2 Assay for human Retinoic Acid Receptor beta (AID 2283004; active = hit-call score of the fitted dose curve at least 0.9, where 1 is the maximum)
human Retinoic Acid Receptor beta (RARb), RARB (gene 5915), sequence (P10826 whole entry, looked up, the tested form may be a part): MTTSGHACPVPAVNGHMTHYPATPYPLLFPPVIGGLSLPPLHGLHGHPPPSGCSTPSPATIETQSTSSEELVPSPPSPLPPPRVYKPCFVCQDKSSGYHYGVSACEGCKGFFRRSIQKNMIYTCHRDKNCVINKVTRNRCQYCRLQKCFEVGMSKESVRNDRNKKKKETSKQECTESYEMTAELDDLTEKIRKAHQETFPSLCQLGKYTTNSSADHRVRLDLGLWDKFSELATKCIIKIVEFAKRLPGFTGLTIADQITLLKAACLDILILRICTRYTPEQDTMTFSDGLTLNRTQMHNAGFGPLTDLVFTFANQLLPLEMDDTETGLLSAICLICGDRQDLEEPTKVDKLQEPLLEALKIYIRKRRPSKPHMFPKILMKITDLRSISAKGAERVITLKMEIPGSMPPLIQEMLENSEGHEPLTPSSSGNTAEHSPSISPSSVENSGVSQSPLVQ
Summary of the method: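 HepG2 cells were transiently transfected with GAL4-UAS reporter units that report activity of exogenous chimeric NR-Gal4 proteins, then exposed to compound for 24 h. Reporter mRNA was quantified by RT-PCR with capillary electrophoresis fluorescence, as gain of signal over DMSO.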

Structure (SMILES): CNC(=O)[C@H]1O[C@@H](n2cnc3c(NCc4cc(Cl)ccc4OCc4cc(C)no4)ncnc32)[C@H](O)[C@@H]1N
- outcome [1]: inactive
- outcome [2]: inactive
- outcome [3]: inactive
- outcome [4]: inactive
- outcome [5]: inactive
- outcome [6]: inactive
- outcome [7]: inactive
- outcome [8]: inactive
- outcome [9]: inactive
- outcome [10]: inactive
- outcome [11]: inactive
- outcome [12]: inactive
- outcome [13]: inactive
- outcome [14]: inactive
- outcome [15]: inactive
- outcome [16]: inactive

Structure (SMILES): Cc1cccc(C)c1O
- outcome [1]: inactive
- outcome [2]: inactive
- outcome [3]: inactive
- outcome [4]: inactive
- outcome [5]: inactive
- outcome [6]: inactive
- outcome [7]: inactive
- outcome [8]: inactive
- outcome [9]: inactive
- outcome [10]: inactive
- outcome [11]: inactive
- outcome [17]: inactive
- outcome [13]: inactive
- outcome [14]: inactive
- outcome [16]: inactive
- outcome [18]: inactive

Structure (SMILES): c1cc(-c2ccncc2)ccn1
- outcome [1]: inactive
- outcome [2]: inactive
- outcome [3]: inactive
- outcome [4]: inactive
- outcome [5]: inactive
- outcome [6]: inactive
- outcome [7]: inactive
- outcome [8]: inactive
- outcome [9]: inactive
- outcome [10]: inactive
- outcome [11]: inactive
- outcome [13]: inactive
- outcome [19]: inactive
- outcome [14]: inactive
- outcome [18]: inactive

Structure (SMILES): CC1(C)CC(N=C=O)CC(C)(CN=C=O)C1 (stereo not drawn)
- outcome [1]: inactive
- outcome [2]: inactive
- outcome [3]: inactive
- outcome [4]: inactive
- outcome [5]: inactive
- outcome [6]: inactive
- outcome [7]: inactive
- outcome [8]: inactive
- outcome [9]: inactive
- outcome [10]: inactive
- outcome [11]: inactive
- outcome [13]: inactive
- outcome [14]: inactive

Structure (SMILES): CCc1c(C(=O)NN2CCCCC2)nn(-c2ccc(Cl)cc2Cl)c1-c1ccc(Br)cc1
- AC50 [1]: 7.79 µM (active)
- outcome [2]: inactive
- outcome [3]: inactive
- outcome [4]: inactive
- AC50 [5]: 1.53 µM (active)
- outcome [6]: inactive
- outcome [7]: inactive
- AC50 [8]: 11.7 µM (active)
- AC50 [9]: 6.7 µM (active)
- AC50 [10]: 11.1 µM (active)
- AC50 [11]: 8.48 µM (active)
- outcome [12]: inactive
- outcome [13]: inactive
- AC50 [14]: 6.79 µM (active)
- AC50 [15]: 0.0976 µM (active)
- outcome [16]: inactive

Structure (SMILES): C[C@]12C=CC(=O)C=C1CC[C@@H]1[C@@H]2C(=O)C[C@@]2(C)[C@H]1CC[C@]2(O)C(=O)CO
- outcome [1]: inactive
- outcome [2]: inactive
- outcome [3]: inactive
- outcome [4]: inactive
- outcome [5]: inactive
- outcome [6]: inactive
- outcome [7]: inactive
- outcome [8]: inactive
- outcome [9]: inactive
- outcome [10]: inactive
- outcome [11]: inactive
- outcome [17]: inactive
- outcome [13]: inactive
- outcome [14]: inactive
- outcome [15]: inactive
- outcome [16]: inactive

Structure (SMILES): COCCOCCOC
- outcome [1]: inactive
- outcome [2]: inactive
- outcome [3]: inactive
- outcome [4]: inactive
- outcome [5]: inactive
- outcome [6]: inactive
- outcome [7]: inactive
- outcome [8]: inactive
- outcome [9]: inactive
- outcome [10]: inactive
- outcome [11]: inactive
- outcome [13]: inactive
- outcome [20]: inactive
- outcome [14]: inactive

Structure (SMILES): OC[C@@H](O)[C@@H](O)[C@H](O)[C@H](O)CO
- outcome [1]: inactive
- outcome [2]: inactive
- outcome [3]: inactive
- outcome [4]: inactive
- outcome [5]: inactive
- outcome [6]: inactive
- outcome [7]: inactive
- outcome [8]: inactive
- outcome [9]: inactive
- outcome [10]: inactive
- outcome [11]: inactive
- outcome [17]: inactive
- outcome [13]: inactive
- outcome [19]: inactive
- outcome [14]: inactive
- outcome [16]: inactive
- outcome [18]: inactive
